Bioassay records from PubChem BioAssay.
CYP2C9 act: CYP2C9 (human) activation. recombinant CYP2C9, luciferin-H conversion, luminescence; active compounds read high; factor 1 = untreated enzyme, 0 = blocked. activation factor at 5 µM. actives 1.4% (n = 96,000). AID 1024;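 active = activation factor of 2 or more for CYP2C9 at a 5 µM dose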;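 note: 0 = sulfaphenazole-blocked wells and 1 = vehicle-only wells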
CYP2C19 inh: blocks human cytochrome P450 2C19; P33261; CYP2C19 Supersomes, luciferin-H EGE luminescence, 30 min; inhibition, % at 5 µM; actives 21% (n = 96,000); AID 778;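 active = CYP2C19 inhibition above a set limit at 5 µM in the primary screen, cut at about 50% in these data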;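 note: plate controls were negative control wells for no effect and 2.5 mM tranylcypromine positive control for full effect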
Target sequence (P33261 whole entry, looked up): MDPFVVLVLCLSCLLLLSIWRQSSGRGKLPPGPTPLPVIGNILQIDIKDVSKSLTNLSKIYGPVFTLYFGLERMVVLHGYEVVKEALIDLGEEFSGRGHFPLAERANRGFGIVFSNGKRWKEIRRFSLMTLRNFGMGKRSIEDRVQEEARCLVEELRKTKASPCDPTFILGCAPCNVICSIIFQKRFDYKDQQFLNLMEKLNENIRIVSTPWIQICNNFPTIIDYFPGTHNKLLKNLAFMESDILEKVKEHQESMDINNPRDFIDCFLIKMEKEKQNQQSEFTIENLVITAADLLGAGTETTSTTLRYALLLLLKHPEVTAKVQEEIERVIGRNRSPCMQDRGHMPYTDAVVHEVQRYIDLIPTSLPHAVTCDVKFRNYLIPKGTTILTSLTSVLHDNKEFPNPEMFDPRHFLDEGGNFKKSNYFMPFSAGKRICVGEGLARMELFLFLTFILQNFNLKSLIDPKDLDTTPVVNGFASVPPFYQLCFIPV
Mac1 fbg inh: blocks human CD11b/CD18 adhesion to fibrinogen; K562 CD11b/CD18 adhesion to fibrinogen, ATPlite luminescence; Mn2+ added to activate the integrin; AID 1497; inhibition, % at 10 µM; P05107+P11215; actives 0.54% (n = 93,000);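 active = primary inhibition of 50% or more at 10 µM, then 40% or more on retest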
CYP2C9 inhib: inhibitors of human CYP2C9; AID 777; inhibition, % at 5 µM; P11712; actives 20% (n = 96,000); CYP2C9 Supersomes, luciferin-H conversion, luminescence;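 active = blocking of liver enzyme CYP2C9 beyond about 50% at 5 µM, limit read from the data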
CYP2C19 act: increases human CYP2C19 enzyme activity | 96,000 tested, under 10 active | activation factor at 5 µM | recombinant CYP2C19, luciferin-H EGE luminescence; active compounds read high; 0 = fully inhibited enzyme, 1 = untreated enzyme;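 active = activation factor of at least 2 at 5 µM in the primary screen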;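 note: 0 = wells with 2.5 mM tranylcypromine and 1 = vehicle-only wells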
Mac1 fbg enh: CD11b/CD18-fibrinogen binding enhancement. P05107+P11215. K562 CD11b/CD18 adhesion to fibrinogen, ATPlite luminescence. activation, % at 10 µM. actives 0.07% (n = 93,000). AID 1499;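 active = 10 µM primary screen giving 50% or more activity, confirmed by 40% or more on retest at that dose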
* hit, by the source's call; . = not tested or not shown. A selection: hits, their analogues and other compounds. The true share with any hit is near 28%.

SMILES	CYP2C9 act	CYP2C19 inh	Mac1 fbg inh	CYP2C9 inhib	CYP2C19 act	Mac1 fbg enh
CC1CC(C)CN(CCCNC(=O)C2CCCN(c3nnc(N4CCCC4=O)s3)C2)C1 (stereo unspecified)	1.1	-12.6	.	-14.9	1.1	.
COc1ccc(-n2nc(C(=O)NCC(=O)NCc3ccco3)c3ccccc3c2=O)cc1	0.4	9.3	9.5	62.1*	0.9	2.2
N#Cc1nc(-c2ccc(Cl)cc2)oc1NCCc1ccccn1	0.9	17.2	-36.9	13.6	0.8	-1.0
CC1CCCCC12NC(=O)N(CC(=O)Nc1sc3c(c1C(N)=O)CCC3)C2=O (stereo unspecified)	0.3	23.1	11.1	70.5*	0.8	4.4
COC(=O)/C(=C\C(=O)c1ccccc1)Nc1cccc(C(F)(F)F)c1	0.5	13.3	-1.6	45.9	0.9	-1.7
CCOC(=O)N1CCN(C(=O)c2cccc(OC)c2O)CC1	1	57.3*	-18.0	4.1	0.4	-1.5
CSCCC(NC(=O)OC(C)(C)C)C(=O)Oc1ccc2c(=O)c(-c3ccc4c(c3)OCCO4)coc2c1 (stereo unspecified)	1	18.4	.	0.1	0.8	.
CCS(=O)(=O)N1CCC(NC(=O)C2CCCCC2)CC1	1.1	-10.7	14.9	-6.2	1.1	-1.8
Cc1scc(C(=O)N/N=C/c2ccc(OCC(C)C)cc2)c1C	0.2	71.8*	-1.0	82.5*	0.3	-1.9
Cc1nc(OCC(=O)c2ccc(Cl)cc2)c(C#N)c2c1COC(C)(C)C2	0.8	51.7*	5.6	18.0	0.5	-5.1
COc1cc(OC)cc(C(=O)Nc2ccccc2N2CCOCC2)c1	0.6	40.3	-19.4	41.2	0.6	-2.3
COc1ccc(OCC(=O)N2CCN(C(=O)COc3ccc(Br)cc3)CC2)cc1	0.5	64.5*	.	46.0	0.4	.
CCn1cc(S(=O)(=O)CC(=O)Nc2ccc(C)cc2)c2ccccc21	0.7	90.1*	0.1	31.6	0.1	-6.0
CC(=O)c1c(NC(=O)C(C)C)nc(C)nc1-c1ccccc1	0.4	39.1	-12.6	55.3*	0.6	2.6
COc1ccc(S(=O)(=O)N2CCSC2c2ccccc2)cc1 (stereo unspecified)	1.6	99.4*	2.6	-61.6	0	-1.2
CCc1ccccc1NC(=O)CSc1nc2ccccc2n1CC(=O)N(C)C	0.4	79.1*	-9.1	56.1*	0.2	-2.3
CS(=O)(=O)N1CCC(C(=O)Nc2c(F)cccc2F)CC1	1	5.6	-6.8	-2.2	0.9	-1.3
CCOC(=O)C1CCCN(c2nc(C)nc3c2oc2ccccc23)C1 (stereo unspecified)	0.5	57.6*	29.8	51.8*	0.4	-7.2
NC(=O)c1ccsc1NC(=O)COC(=O)c1ccccc1NCc1ccco1	0.1	73.6*	2.7	89.7*	0.3	3.1
Brc1ccc(C2C3=C(Nc4ncnn42)c2ccccc2OC3c2ccncc2)cc1 (stereo unspecified)	0.1	55.3*	-1.8	89.4*	0.4	-3.3
CC1CCc2c(sc3nc(CN4CCOCC4)nc(NS(=O)(=O)c4cccc([N+](=O)[O-])c4)c23)C1 (stereo unspecified)	0.2	26.3	67.3*	84.1*	0.7	-6.4
Cn1c(NC(=O)C(C)(C)Oc2ccc(Cl)cc2)cc(=O)n(C)c1=O	0.8	97.9*	-27.0	25.0	0	0.6
Cn1cc(SCC(=O)N2CCOCC2)c2ccccc21	1.3	90.1*	7.1	-25.2	0.1	0.5
CC(=O)Nc1ccc(S(=O)(=O)n2nc(-c3ccc(C)cc3)nc2N)cc1	1.1	50.0*	-2.9	-5.1	0.5	-0.2
Cc1ccc(C(=O)CSc2n[nH]c(-c3ccco3)n2)cc1C	0.6	24.3	-10.0	36.3	0.8	1.0
SMILES	CYP2C9 act	CYP2C19 inh	Mac1 fbg inh	CYP2C9 inhib	CYP2C19 act	Mac1 fbg enh
COc1ccc(C(=O)N2CCc3cc(OC)c(OC)cc3C2c2cccc([N+](=O)[O-])c2)cc1OC (stereo unspecified)	0.3	19.1	-4.9	68.7*	0.8	2.1
Cc1n[nH]c(C)c1CCC(=O)N/N=C/C=C/c1ccccc1	.	.	-23.2	.	.	4.6
O=C1Nc2ccccc2C(O)(C(=O)NCc2ccc3c(c2)OCO3)N1c1ccc(Cl)c(Cl)c1 (stereo unspecified)	0.9	-3.1	.	5.3	1	.
COc1ccc(CCN(Cc2cccs2)S(=O)(=O)c2ccc(S(=O)(=O)N(C)C3CCCCC3)cc2)cc1OC	.	.	11.4	.	.	16.4
N/C(=N\OS(=O)(=O)c1ccc(Cl)cc1)c1ccncc1	0.2	68.2*	-0.8	80.8*	0.3	-0.2
Cn1c(=O)[nH]c(=O)c2c1nc(NCCCO)n2CCCc1ccccc1	0.9	10.5	.	9.9	0.9	.
CC(=O)NC1C(=O)N(CCc2ccccc2)c2ccc(Br)cc21 (stereo unspecified)	0.8	80.4*	-0.9	15.0	0.2	-0.3
Cn1c(SCC(=O)Nc2ccccc2F)nnc1-c1ccc(S(=O)(=O)N2CCOCC2)cc1	1	0.6	4.4	1.4	1	-1.9
COC(=O)C1=C(C)N(C)C(=O)NC1c1ccccc1 (stereo unspecified)	0.9	6.4	6.0	13.0	0.9	-2.9
c1cnc(Oc2ccc(-c3nnco3)cc2)cn1	0.8	53.5*	1.3	15.2	0.5	1.3
O=C(Cn1ccc2ccccc2c1=O)NCCC(=O)N1CCN(c2cccc(Cl)c2)CC1	1	7.9	1.3	-2.4	0.9	-3.8
CO/N=C(\Cn1ncc(N2CCCC2)c(Cl)c1=O)c1ccc(Cl)cc1	0.7	28.0	-5.4	26.0	0.7	-4.2
CC(=O)Nc1ccc(NC(=O)/C(Cl)=C/c2ccccc2)cc1	1	10.1	-0.9	-2.8	0.9	-1.5
CSc1ccccc1-n1nnnc1SCC(=O)Nc1cc(C)ccc1C	3.1*	30.8	-4.0	-207.6	0.7	-2.5
COC(=O)C1Cc2c([nH]c3ccccc23)C(C)N1 (stereo unspecified)	2.6*	50.5*	-18.9	-159.2	0.5	-1.6
CSc1nsc(SCC(=O)N2CCN(c3ccccc3)CC2)n1	0.2	73.4*	-0.5	75.8*	0.3	3.0
COCCCNC(c1ccccc1)c1ccncc1 (stereo unspecified)	0.4	86.2*	0.9	64.6*	0.1	2.4
CC(C)CC(=O)N1CCN(S(=O)(=O)c2ccc3ccccc3c2)CC1	1.9	95.7*	19.6	-92.3	0	-3.8
O=C(CCCNS(=O)(=O)c1ccc(Br)cc1)N1CC[C@@]2(O)CCCC[C@H]2C1	1	2.2	-1.2	3.8	1	-2.9
CC1=C(C(N)=O)C(c2cccnc2)n2nc(-c3cccc(Cl)c3)nc2N1 (stereo unspecified)	1	4.8	16.5	4.8	1	-2.9
Cc1noc(C)c1COC(=O)c1ccccc1Oc1ccccc1	0.1	96.3*	-11.4	89.2*	0	0.4
CSc1nc(N)nc(SCC(=O)OC(C)C)c1C#N	0.4	11.0	1.2	56.6*	0.9	-3.9
OC(CNCc1ccco1)Cn1c2ccccc2c2ccccc21 (stereo unspecified)	0.7	64.9*	-1.2	32.2	0.4	-3.8
CCOc1cc(C)c(S(=O)(=O)NC2CCCCC2)cc1C	0.6	71.9*	17.3	44.2	0.3	-2.6
COc1cccc(NS(=O)(=O)c2c(C)n(C)c(=O)n(C)c2=O)c1	1	15.1	18.0	0.0	0.8	-2.1
